NS1 function inh: influenza NS1 inhibition. Potency, µM (top dose mostly 46.1 µM). 270,000 tested, 0.4% active; calls by dose curve; note: actives are rising curves; nearly all actives have a fitted effect of over 50% in size
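Read-out: OD600 growth recovery of NS1-expressing budding yeast. Cells grown overnight at 30C in -URA glucose medium, washed, resuspended and diluted 1:100 in 2% galactose assay medium, pH 6.0. Same strain lacking NS1 served as positive control.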
Cycloheximide cs: counter-screen for Shiga toxin inhibitors: cycloheximide protein synthesis inhibition; cell reporter, cycloheximide protein synthesis inhibition counterscreen; max response, %; 300,000 tested, 12% active; in the data active = max response mostly above about 13%, no sharp cut-off; inactive = mostly below about 14%; note: read at 38.3 µM for the half of the compounds with a filed dose
Giardia FBPA inh: Giardia lamblia aldolase inhibition | A8B2U2 | purified Giardia FBPA | Potency, µM (doses to about 59.6 µM), usual class: inhibitors | 290,000 tested, 0.71% active; note: nearly all actives have a fitted effect of over 55% in size
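40 nM FBPA preincubated 10 min at RT with compound (up to 57.5 uM final), then substrate plus GAPDH/TPI/NAD/arsenate coupling and diaphorase/resazurin added. Fluorescence read after 20 min at RT, 525/598 nm.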
LmPK inhibitor: blocks Leishmania mexicana pyruvate kinase activity. Q27686. purified LmPK, Kinase-Glo ATP luminescence, 1 h. Potency, µM (titrated, usually from 57.5 µM), usual class: inhibitors. 290,000 tested, 0.37% active
Target sequence (Q27686 whole entry, looked up): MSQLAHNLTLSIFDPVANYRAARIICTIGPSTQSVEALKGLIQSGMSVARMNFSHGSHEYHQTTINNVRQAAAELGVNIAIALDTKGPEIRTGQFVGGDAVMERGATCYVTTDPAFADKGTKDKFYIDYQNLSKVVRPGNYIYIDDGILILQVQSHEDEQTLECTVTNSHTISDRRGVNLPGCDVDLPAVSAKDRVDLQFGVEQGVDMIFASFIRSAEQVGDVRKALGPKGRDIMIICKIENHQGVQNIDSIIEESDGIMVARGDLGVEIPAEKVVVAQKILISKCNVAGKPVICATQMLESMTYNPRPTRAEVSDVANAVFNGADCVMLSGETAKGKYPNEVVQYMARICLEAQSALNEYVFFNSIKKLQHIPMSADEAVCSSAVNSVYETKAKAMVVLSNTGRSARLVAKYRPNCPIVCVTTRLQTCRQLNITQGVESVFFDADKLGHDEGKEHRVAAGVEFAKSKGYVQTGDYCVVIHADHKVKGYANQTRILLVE
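qHTS format; LmPK 0.1 nM; substrates PEP 0.5 mM and ADP 0.1 mM. One-hour room-temperature incubation, then coupled luciferase luminescence; 0.5 nM enzyme wells mark activation.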
Shiga toxin inh: blocks Shiga toxin action in Vero cells; AID 2315; 290,000 tested, 9.2% active; inhibition, % at 38.7 µM; Vero cells, Shiga toxin protein synthesis inhibition reporter; in the data active = inhibition mostly above about 28%, no sharp cut-off; inactive = mostly below about 43%
A number is an active result; – = inactive; ? = inconclusive; · = no result shown; [ ] = dose if it differs, or a comment. Rows were chosen to be rich in hits. Some 14% of all compounds tested hit in one or more screens of this group. Unless noted, calls come from the whole dose curve; as a rule, active = well fitted curve in the direction sought with a large enough effect; inconclusive = small, poorly fitted or top-dose-only effect, or another doubt; inactive = no such curve, though single readings can be large; an effect the other way counts as inactive or inconclusive.

SMILES	NS1 function inh	Cycloheximide cs	Giardia FBPA inh	LmPK inhibitor	Shiga toxin inh
Cc1nc(Nc2cccc(O)c2)c2oc3ccccc3c2n1	–	42.0	–	–	52.2
COc1cc2oc(=O)cc(-c3ccc(-c4ccc(OC(F)(F)F)cc4)cc3)c2c(OC)c1OC	·	–	–	·	69.9
O=C(Nc1cccc2ncccc12)c1ccc2c(c1)OCCO2	–	–	–	–	–
COC(C/C=C/C(=O)COCc1ccccc1)OC	–	18	–	–	42
C/C(CCN1CCCCc2nc(C)c(C)cc21)=N\O[C@@H](C)CN1CCCc2nc(C)c(C)cc21	·	·	–[12.9 µM]	·	·
O=C(OCC(=O)N1CCCC1)c1ccc(O)cc1	–	–	–	–	–
CCc1ccc(-c2cc(C)no2)cc1S(=O)(=O)NCCc1ccccc1	–	35.4	–	–	–
COc1ccc(-c2csc(NC3OC(=O)c4c3ccc(OC)c4OC)n2)cc1OC (stereo not drawn)	–	11.6	–	–	–
CCCc1ccc(C(C)NC(=S)NC2CCCCC2)cc1 (stereo not drawn)	–	–	–	–	–
Cc1cnc(NC(=O)c2ccc3c(c2)C(=O)N(Cc2ccco2)C3=O)s1	–	12.7	–	–	–
Cn1nc(C(=O)Nc2ccc(S(=O)(=O)NCc3ccco3)cc2)c2ccccc2c1=O	–	53	–	–	52
COc1cccc(OC)c1C(=O)O/N=C(\N)c1ccncc1	–	22.8	–	–	–
O=C(Nc1ccccc1C(=O)N/N=C/c1ccccc1)c1ccco1	–	27	–	–	87
COc1ccc(CCNC(=O)CCNC(=O)N2CC(=O)Nc3ccccc32)cc1	–	–	·	–	–
CCCCC(=O)OCC(=O)c1ccc(OCC)cc1	–	58	–	–	22
Cc1c(Cl)cnc(NC(=O)CSc2nnc3ccccn23)c1Cl	–	22	–	–	84
O=C(Nc1ccccc1N1CCN(C(=O)c2ccccc2)CC1)c1ccc(Br)o1	–	–	·	–	–
Cc1ccc(OCCNC(=O)c2ccccc2O)cc1	–	12	–	–	–
O=C(COc1ccccc1)NS(=O)(=O)c1ccccc1	–	–	–	–	–
Cc1cc(Cl)ccc1OCC(=O)Nn1c(C)ccc1C	–	–	–	–	–
O=C(Nc1nc2c(s1)CCCC2)c1cc2n(n1)C(C(F)(F)F)CC(C1CC1)N2 (stereo not drawn)	–	19	–	–	–
CC(=O)c1ccc(-c2ccc(C(=O)N3CCCc4ccccc43)o2)cc1	·	27.0	–	–	–
COc1ccccc1CC(=O)N1CCC(CCC(=O)NC2CC2)CC1	–	–	·	–	–
OC(CN1CCOCC1)(c1ccccc1)c1ccccn1 (stereo not drawn)	–	–	–	–	–
COC(=O)NC(CC(C)=O)c1cccc(C)c1 (stereo not drawn)	·	·	–[12.9 µM]	·	·
SMILES	NS1 function inh	Cycloheximide cs	Giardia FBPA inh	LmPK inhibitor	Shiga toxin inh
N#Cc1cc2ccccc2nc1SCC(=O)Nc1ccc(S(=O)(=O)N2CCCC2)cc1	?	–	–	–	–
Cc1ccccc1Nc1nc(N)nc(COC(=O)/C=C/c2ccco2)n1	·	–	–	–	–
O=C(CCc1ccc(O)c(O)c1)N/N=C/c1cc2c(cc1[N+](=O)[O-])OCO2	–	–	–	?	–
CCCn1c(SC(C)C(=O)NCC2CCCO2)nc2sc(CC)cc2c1=O (stereo not drawn)	–	–	·	–	–
Cc1ccc(Oc2ccc(-c3nc(N)nc(N)n3)cc2)cc1	–	12	–	–	–
COc1ccc(CNc2nc3ccccc3n2Cc2ccc(C)cc2)cc1OC	–	–	–	–	–
C/C(=N\NC(=O)c1cc(C)oc1C)c1ccc2ccccc2c1	–	–	–	–	–
O=C(Nc1ncccc1Cl)c1ccc2c(c1)OCCO2	·	32.3	–	?	84.3
CCCCC(Sc1nc(C)c(Cc2ccccc2)c(=O)[nH]1)C(=O)O (stereo not drawn)	?	–	–	–	–
CCNC(=O)COC(=O)c1ccc(-c2nc3ccccc3s2)s1	·	34	–	?	99
Cc1ccc(-n2c(C)cc(/C=N/NC(=O)c3ccncc3)c2C)cc1	–	25	–	–	–
COc1ccc(N2CC(C(=O)Nc3nnc(SCc4ccccn4)s3)CC2=O)cc1 (stereo not drawn)	–	19.8	–	–	–
Cc1ccc(C2C(C#N)=C(N)N(c3cccnc3)C3=C2C(=O)CCC3)s1 (stereo not drawn)	–	–	?	–	51
Cc1ccc(C(=O)Nc2ccc(N3CCOCC3)cc2)cc1	–	65	–	–	–
CC(=O)c1ccc(OCc2cc(C(=O)N3CCN(c4ccccc4)CC3C)no2)cc1 (stereo not drawn)	–	48	–	–	53
CCCCOc1cccc(/C=C(\C#N)C(=O)NC2CC2)c1	–	–	–	–	–
O=C(Cc1cnn(-c2ccccc2)c1)c1ccc(O)c(O)c1O	–	17	3.5µM	–	–
C=CCN=C1S/C(=C/c2ccc([N+](=O)[O-])cc2)C(=O)N1CC=C	–	–	–	–	–
O=C(O)Cc1sc(-c2ccccc2)nc1-c1ccccc1	–	–	–	–	–
Cc1cc(C)cc(NC(=O)C2CCN(S(=O)(=O)c3ccc4[nH]c(=O)ccc4c3)CC2)c1	–	–	–	–	–
Cc1cccc(N=Cc2c(O)n(C)c(=O)n(C)c2=O)c1	–	–	–	–	25
CCOC(=O)c1sc(NC(=O)c2ccc(C)o2)nc1C	–	28.2	–	–	43.2
CCN1C(=O)[C@H]2[C@H]3[C@H](O)[C@H](O)C/C(=N/OCC(C)C)[C@H]3CC[C@@H]2C1=O	·	·	–[12.9 µM]	·	·
CCNc1nc2cccnc2s1	–	26	–	–	–
COc1ccccc1OCC(=O)Nc1ccc(Cl)cc1	–	24.1	–	–	51.0
SMILES	NS1 function inh	Cycloheximide cs	Giardia FBPA inh	LmPK inhibitor	Shiga toxin inh
O=C(NCCCNC(=O)c1cc(Cl)ccc1Cl)c1ccccn1	?	–	–	–	–
O=c1nccc(N/N=C/c2cccc(O)c2)[nH]1	–	26	?	–	–
Cc1cccc(N(Cc2ccccc2)C(=O)CCl)c1	·	–	–	–	–
COc1ccc(CCNC(=O)CCNC(=O)N2CC(=O)Nc3ccccc32)cc1OC	–	–	·	–	–
CCOc1ccc(Cc2nccc3cc(OCC)c(OCC)cc23)cc1OCC	·	·	–	·	·
Nc1ncnc2c1ncn2[C@@H]1O[C@H](C(=O)N2CCN(CC(=O)Nc3cccc4c3CNC4=O)CC2)[C@@H](O)[C@H]1O	·	–	–	·	–
Oc1ccccc1C1C=C(c2ccc3c(c2)OCO3)NC(c2cccc(F)c2)N1 (stereo not drawn)	·	58	·	·	96
Cc1ccccc1-c1nnc(-c2cccs2)o1	–	58.4	–	?	85.3
O=C(CC1CCCCC1)Nc1nc2ccccc2s1	–	33	–	–	59
CC(C)(C)NC(=O)CSc1nc2ccccc2c(=O)[nH]1	–	32	–	–	–
O=C(N/N=C/C=C/c1ccccc1)c1ccccc1Br	–	26	–	–	–
Cc1ccc(C)c(NC(=O)CN2C(=O)CC(C)S(=O)(=O)c3ccccc32)c1 (stereo not drawn)	–	–	–	–	–
Cc1ccc2oc(C(=O)N(C)Cc3ccc(C)o3)c(C)c2c1	–	27	–	–	52
NCCCC[C@H](NC(=O)[C@H](CS)NC(=O)[C@@H](N)Cc1cnc[nH]1)C(=O)N[C@@H](Cc1ccccc1)C(=O)N[C@@H](Cc1c[nH]c2ccccc12)C(=O)N[C@@H](Cc1c[nH]c2ccccc12)C(=O)O	·	–	–	·	–
